According to PubChem BioAssay (NCI):
Where “and” joins values, the source holds several entries; their conditions need not be identical. Identical values can stand only once. Compounds without any hit were thinned out: in the full panel of roughly 83,000, 20% have a hit.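 Plates (96-well) were seeded with cells, treated with compound at one concentration, and incubated for 48 hours before percent growth was determined.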 Calls of active or inactive are those of the source. How the source made its calls: active means growth percent below 10; inactive means the rest.

Columns and labels:
Test in all cases: NCI-60 one-dose screen, 48 h (100 = growth as untreated, 0 = no growth, -100 = all killed)
NCI-H226 lung = settings: 10 µM
NCI-H322M lung = settings: 10 µM
HOP-62 NSCLC = settings: 10 µM
A549/ATCC NSCLC = settings: 10 µM
786-0 renal = settings: 10 µM
COLO 205 colon = settings: 10 µM
DU-145 prostate = settings: 10 µM
SF-268 CNS = settings: 10 µM
SF-295 CNS = settings: 10 µM
SF-539 CNS = settings: 10 µM
HCT-15 colon = settings: 10 µM
SNB-75 CNS = settings: 10 µM
SNB-19 CNS = settings: 10 µM
U251 CNS = settings: 10 µM
PC-3 prostate = settings: 10 µM
EKVX NSCLC = settings: 10 µM
UO-31 renal = settings: 10 µM
ACHN renal = settings: 10 µM
HL-60(TB) leukemia = settings: 10 µM unless noted
CCRF-CEM leukemia = settings: 10 µM

Measured: growth

Cc1ccc(CNc2nc3ccc(OC/C(=C/F)CN)cc3o2)cn1
inactive: NCI-H226 lung 90.3% | NCI-H322M lung 105% | HOP-62 NSCLC 72.9% | A549/ATCC NSCLC 95.6% | 786-0 renal 92.3% | COLO 205 colon 111% | DU-145 prostate 88.4% | SF-268 CNS 89.8% | SF-295 CNS 99.9% | SF-539 CNS 94.9% | HCT-15 colon 112% | SNB-75 CNS 55.5% | SNB-19 CNS 98.8% | U251 CNS 110% | PC-3 prostate 98.3% | EKVX NSCLC 61.7% | UO-31 renal 58.4% | ACHN renal 99% | HL-60(TB) leukemia 141% | CCRF-CEM leukemia 105%

CC1=C2C(=C[C@@](C)(COS(C)(=O)=O)[C@@H]2O)C(=O)[C@](C)(O)C12CC2
active: NCI-H226 lung -15.3% | NCI-H322M lung 4.33% | HOP-62 NSCLC 0.685% | 786-0 renal 4.19% | COLO 205 colon -33.7% | DU-145 prostate 9.22% | SF-268 CNS 5.21% | SF-295 CNS -2.13% | SF-539 CNS -26.2% | HCT-15 colon 3.8% | SNB-75 CNS -74.6% | SNB-19 CNS 4.72% | U251 CNS 7.54% | PC-3 prostate 6.69% | EKVX NSCLC 4.37% | UO-31 renal -8.95% | ACHN renal -0.611% | HL-60(TB) leukemia -9.62%
inactive: A549/ATCC NSCLC 11.3% | CCRF-CEM leukemia 11%

COC(=O)[C@H]1[C@@H](O)[C@@]2(O)c3c(OC)cc(OC)cc3O[C@@]2(c2ccc(OC)cc2)[C@@H]1c1ccccc1
active: NCI-H226 lung 3.03% | NCI-H322M lung -19% | HOP-62 NSCLC -11.6% | A549/ATCC NSCLC -14.9% | 786-0 renal 0.303% | COLO 205 colon -71% | DU-145 prostate -9.42% | SF-268 CNS 0.0752% | SF-295 CNS -14.4% | SF-539 CNS -25.6% | HCT-15 colon -3.06% | SNB-75 CNS -6.18% | SNB-19 CNS -4.86% | U251 CNS -5.73% | PC-3 prostate -7.51% | EKVX NSCLC -5.16% | UO-31 renal -20.5% | ACHN renal -23% | HL-60(TB) leukemia -21.8% | CCRF-CEM leukemia 4.76%

CC(C)=CCc1c2c(c(O)c3c1O[C@]14C(=C[C@@H]5C[C@H]1C(C)(C)O[C@@]4(C/C=C(/C)C(=O)O)C5=O)C3=O)C=CC(C)(C)O2
active: NCI-H226 lung -2.64% | NCI-H322M lung -84.9% | HOP-62 NSCLC -71.1% | A549/ATCC NSCLC -43.9% | 786-0 renal -82.7% | COLO 205 colon -79.8% | DU-145 prostate -100% | SF-268 CNS -75.1% | SF-295 CNS -64.5% | SF-539 CNS -38.9% | HCT-15 colon -72.5% | SNB-75 CNS -62.3% | SNB-19 CNS -50.9% | U251 CNS -87.7% | PC-3 prostate -37.8% | EKVX NSCLC -62.3% | UO-31 renal -76% | ACHN renal -82.6% | HL-60(TB) leukemia -33.7% | CCRF-CEM leukemia -1.96%

CN1C(=O)[C@]23SSC1(C)C(=O)N2[C@H]1Nc2ccccc2C1([C@@]12c4ccccc4N[C@@H]1N1C(=O)C4(C)SS[C@]1(C(=O)N4C)[C@H]2O)[C@@H]3O (stereo not given in full)
active: NCI-H226 lung -96.6% | NCI-H322M lung -74.2% | HOP-62 NSCLC -91% | A549/ATCC NSCLC -86.9% | 786-0 renal -99.1% | COLO 205 colon -88.9% | DU-145 prostate -94.1% | SF-268 CNS -86.5% | SF-295 CNS -80.2% | SF-539 CNS -91.3% | HCT-15 colon -45.4% | SNB-75 CNS -85.8% | SNB-19 CNS -99.4% | U251 CNS -97.5% | PC-3 prostate -79.9% | EKVX NSCLC -97.4% | UO-31 renal -100% | ACHN renal -98.8% | HL-60(TB) leukemia -19.4% | CCRF-CEM leukemia 1.4%

CC1=C[C@H]2O[C@@H]3C[C@H]4OC(=O)/C=C\C=C\[C@H]([C@@H](C)O)OCC/C(C)=C/C(=O)OC[C@@]2(CC1)[C@]4(C)[C@]31CO1
active: NCI-H226 lung -50.5% | NCI-H322M lung -19% | HOP-62 NSCLC -42.9% | A549/ATCC NSCLC -25.6% | 786-0 renal -43.6% | COLO 205 colon -62.3% | DU-145 prostate -17.5% | SF-268 CNS -1.73% | SF-295 CNS -37.5% | SF-539 CNS -39.2% | HCT-15 colon -18.6% | SNB-75 CNS -50.1% | SNB-19 CNS -6.9% | U251 CNS -17.3% | PC-3 prostate -23.9% | EKVX NSCLC -25.1% | UO-31 renal -29.4% | ACHN renal -16.1% | HL-60(TB) leukemia -44.9% | CCRF-CEM leukemia -11.5%

C/C=C/CC(C)C(O)[C@H](NC(=O)[C@@H]1CCCN1C(=O)C(C)(C)NC(=O)CCCCCCCCC)C(=O)N[C@@](C)(CC)C(=O)N[C@@H](CCC(N)=O)C(=O)N[C@H](CCC(N)=O)C(=O)NC(C)(C)C(=O)NC(C)(C)C(=O)N[C@@H](CCC(N)=O)C(=O)N[C@H](CC(C)C)C(=O)N[C@H](CO)CC(C)C (stereo not given in full)
-69.3% (active) and 12% (inactive): SF-539 CNS
-39.5% (active) and 25.2% (inactive): 786-0 renal
-12.3% (active) and 28.3% (inactive): HOP-62 NSCLC
-89.3% (active) and 13.7% (inactive): U251 CNS
1.3% (active) and 79.5% (inactive): HL-60(TB) leukemia
-28.9% (active) and 35.2% (inactive): SNB-19 CNS
-0.538% (active) and 75.5% (inactive): NCI-H226 lung
inactive: NCI-H322M lung 31% and 67.6% | A549/ATCC NSCLC 78.8% and 99.8% | HCT-15 colon 38% and 89.3% | PC-3 prostate 21.4% and 32.4% | UO-31 renal 39.1% and 62.6% | ACHN renal 40.3% and 68.4% | CCRF-CEM leukemia 14.7% and 49.4%
-10.4% (active) and 50.9% (inactive): COLO 205 colon
active: DU-145 prostate -94.5% and -42.1% | SF-268 CNS -77% and 4.8% | SF-295 CNS -64.6% and -30.2% | SNB-75 CNS -55.9% and -38.8%
0.155% (active) and 23% (inactive): EKVX NSCLC
